High-throughput results: PubChem BioAssay, several laboratories
This is a sample that favours compounds with a hit; in the whole collection about 0.78% have one here.
V-ATPase pHluor = yeast V-ATPase proton transport regulation by pHLuorin; response, % at 10 µM; 0.37% of 350,000 active; S. cerevisiae, pHLuorin cytosolic pH fluorescence; AID 504577; in the data active = response mostly above about 7.3%, no sharp cut-off; inactive = mostly below about 5.4%; also: actives read high
PKA-R1A activ = activates the PKA-R1A holoenzyme complex. 0.083% of 340,000 active. P00514+P68181. PKA-R1A dissociation, Cy5-IP20 fluorescence polarization; scaled: DMSO 0%, 113 µM cGMP 100%. activation, % at 11.4 µM;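 active = percent activation above the mean of all tested compounds plus 3 SD, cut at about 19% in these data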;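 also: higher means more PKAc released from R1A so a rise in polarization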
PKA-R2B act = activators of human PKA-R2B complex; P22694+P31323; PKA-R2B holoenzyme dissociation, Cy5-IP20 fluorescence polarization; R2B truncated from residue 108, S112A mutant; 0% DMSO only, 100% 113 µM cGMP; activation, % at 11.4 µM; 0.079% of 340,000 active; AID 504700;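 active = activation above a cutoff set at the mean over all compounds plus 3 SD, cut at about 18% in these data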;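 also: higher means more holoenzyme dissociation and a rise in polarization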
PolyA inhibitor = yeast polyadenylation inhibition. S. cerevisiae SKY197-pL101 polyadenylation reporter, beta-gal luminescence; efflux-impaired pdr1/pdr3 knockout yeast; score 100 = 6 SD above DMSO. activity score, % at 12 µM. 0.02% of 300,000 active. AID 1875;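 active = lowest replicate activity score at least 50, where 100 means six control SD above control mean; inconclusive = lowest score under 50 but half or more replicates reach 50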;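 also: yeast exposed to compound for 9 h at 30 °C; higher score means more reporter readthrough which indicates perturbed polyadenylation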
JMJD2C inh = blocks human GASC-1 demethylase activity; Q9H3R0; GST-JMJD2C(1-420) H3K9me3 demethylation, DELFIA europium; inhibition, % at 2.35 µM; 0.069% of 330,000 active; AID 2099;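 active = more than half of a compound's replicate wells show inhibition beyond 50%, single wells judged on their own value; inconclusive = some, but no more than half, of replicates pass 50% inhibition; inactive = no replicate passes 50% inhibition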;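 also: signal counts dimethyl H3K9 product captured on neutravidin plate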
Target sequence (Q9H3R0 1-420 limits assumed): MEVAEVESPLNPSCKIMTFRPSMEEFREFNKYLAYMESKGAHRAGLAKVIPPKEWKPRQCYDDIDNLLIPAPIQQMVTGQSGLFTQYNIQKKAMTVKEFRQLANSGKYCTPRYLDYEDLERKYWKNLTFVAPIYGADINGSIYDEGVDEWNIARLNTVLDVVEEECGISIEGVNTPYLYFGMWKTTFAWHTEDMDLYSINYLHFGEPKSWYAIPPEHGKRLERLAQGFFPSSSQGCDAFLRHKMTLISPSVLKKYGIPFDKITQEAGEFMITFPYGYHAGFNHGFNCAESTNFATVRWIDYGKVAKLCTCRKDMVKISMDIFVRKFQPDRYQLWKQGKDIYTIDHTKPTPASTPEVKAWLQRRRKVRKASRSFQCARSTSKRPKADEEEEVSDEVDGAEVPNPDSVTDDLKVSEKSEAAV
Yeast superoxide = caloric restriction mimetics inhibiting age-related superoxide in yeast; 0.18% of 330,000 active; superoxide response (% of plate mean), % at 10 µM; S. cerevisiae aged cells, superoxide DHE fluorescence; active compounds read low;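 active = superoxide response under a set limit, about three screen SD below normal, cut at about 65% in these data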;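 also: yeast aged for seven days with compound at 30 °C before DHE staining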
VATPase regulator = modulates yeast V-ATPase proton transport | shares compounds with V-ATPase pHluor | S. cerevisiae pHLuorin cytosolic pH | response, % at 10 µM | 2% of 980 active | AID 602197; in the data active = response above about 24%
Each line names hits and unclear results; the compound was inactive in the other large screens (follow-up assays come after a bar, where shown).

CCOc1ccc(N2C(=O)CC(N(CCc3ccc(OC)cc3)C(=O)/C=C/C(=O)O)C2=O)cc1 (stereo not given)	none
C[C@@H]1C=C[C@](Cc2ccccc2)(C(=O)NCC2CC2)N1C(=O)c1ccccc1	V-ATPase pHluor 11 | VATPase regulator inactive
COc1ccc(-c2cc(C(=O)NCCCN3CCCC3=O)c3ccccc3n2)cc1	V-ATPase pHluor 12 | VATPase regulator inactive
CC(C(=O)NCCCc1ccccc1)n1cccc1C(=O)c1ccccc1 (stereo not given)	none
Cc1cc(=O)c2ccccc2n1CC(=O)NCc1ccccc1	none
Cc1ccc(S(=O)(=O)N2CCC(C(=O)N/N=C/c3cccn3C)CC2)cc1	V-ATPase pHluor 11 (no result: PolyA inhibitor) | VATPase regulator inactive
NC(=O)c1ccccc1OCC(=O)Nc1ccc2c(c1)OCCO2	V-ATPase pHluor 7.3 (no result: PolyA inhibitor, JMJD2C inh, Yeast superoxide) | VATPase regulator inactive
CCN(C(=O)COC(=O)c1cc(-c2ccccc2)nc2ccc(Br)cc12)C1CCS(=O)(=O)C1 (stereo not given)	V-ATPase pHluor 10.0 | VATPase regulator inactive
O=C1CN(c2nc3nonc3nc2N2CCCCC2)CCN1	none
O=C(Nc1ccccc1)OCc1cnc(Cl)s1	V-ATPase pHluor 7.0 | VATPase regulator inactive
CCOC(=O)Cn1c(=O)cc(C)c2ccccc21	none | VATPase regulator inactive
COc1ccc(-c2cccc(-c3cc(=O)oc4cc(OC)c(OC)c(OC)c34)c2)cc1	V-ATPase pHluor 8.2 (no result: PolyA inhibitor, JMJD2C inh) | VATPase regulator inactive
CCCCn1c(=O)[nH]c(=O)c2c1nc(-c1ccc(C)c([N+](=O)[O-])c1)n2CC	V-ATPase pHluor 9.9 | VATPase regulator inactive
COc1ccc(CC(=O)OC(C)C(=O)c2ccc(C)cc2)cc1 (stereo not given)	V-ATPase pHluor 8.3 | VATPase regulator inactive
COc1ccccc1CN1CC(C(=O)NCCCc2ccc(F)cc2)CCC1=O (stereo not given)	V-ATPase pHluor 12.6 | VATPase regulator inactive
CCOC(=O)c1[nH]c2ccccc2c1NC(=O)c1nonc1C	none | VATPase regulator inactive
CN(C)C(=O)CN1CCN(c2nc3nonc3nc2N2CCCCC2)CC1	V-ATPase pHluor 13 | VATPase regulator inactive
CCOC(=O)N1CCN(C(=O)COC(=O)c2ccccc2NCCO)CC1	none
CCn1nnc(NC(=O)Cc2ccc(Cl)cc2)n1	none
CCOC(=O)c1c(C)c(-c2ccccc2)n(CC(=O)NCCCN(CC)CC)c1C	V-ATPase pHluor 14.8 | VATPase regulator inactive
CCOc1cc(C=NNC(=O)c2cccc(S(=O)(=O)N3CCCC3)c2)ccc1O	none (no result: PolyA inhibitor)
CC1CCC(NS(=O)(=O)c2ccc(N3CCCC3=O)cc2)CC1 (stereo not given)	none
CCOc1cc(/C=N/NC(=O)c2cccc(S(=O)(=O)N3CCCC3)c2)ccc1OCC(=O)N(C)C	V-ATPase pHluor 19 | VATPase regulator inactive
COc1ccc(N(CC(=O)NCCC2=CCCCC2)S(=O)(=O)c2ccc(C)cc2)cc1OC	none
CC(CN1CCOCC1)OC(=O)CCc1ccccc1 (stereo not given)	none
CC(C)(C)c1ccc(OCC(=O)NN2Cc3ccccc3C2=N)cc1	none (no result: PolyA inhibitor)
O=C(CN1Cc2ccccc2C1=O)Nc1ccc2c(c1)OCCO2	V-ATPase pHluor 11 | VATPase regulator inactive
COc1ccc2c(c1)C(c1ccc(C)o1)=NNC(c1cccnc1)=N2	V-ATPase pHluor 8.6 | VATPase regulator inactive
O=C1c2ccc(-c3ccc(Cl)c(C(F)(F)F)c3)cc2S(=O)(=O)c2cccc(C(=O)N3CCN(c4ccc(Cl)cn4)CC3)c21	none (no result: PolyA inhibitor, JMJD2C inh)
CCCc1nc2sc3c(c2c(=O)n1NC(=O)CCC(=O)O)CCCC3	V-ATPase pHluor 8.6 | VATPase regulator inactive
CCOC(=O)Cn1c2ccccc2c2nc3ccccc3nc21	none | VATPase regulator inactive
O=Cc1c[nH]c2ccc(C(=O)c3ccccc3)cc12	none
O=C(COc1coc(CN2CCCc3ccccc32)cc1=O)Nc1ccc([N+](=O)[O-])cc1	V-ATPase pHluor 7.4 | VATPase regulator inactive
NS(=O)(=O)c1cnccc1Oc1cccc(Cl)c1	none
N=C(N)SCc1ccccn1	none
Cc1csc(C(C)N(C)C(=O)CCc2nnc(CCc3ccccc3)o2)n1 (stereo not given)	none
O=C(Nc1ccc(Oc2ccccc2)nc1)C1CCCCN1Cc1ccco1 (stereo not given)	none
Cc1ccc(S(=O)(=O)N2CCC(C(=O)Nc3ccc(S(=O)(=O)N4CCCC4)cc3)CC2)cc1	none
Cc1cc(OCC(O)CNC(C)(C)C)ccc1Cl (stereo not given)	none (no result: PKA-R1A activ, PKA-R2B act)
O=C(O)C1CC=CCC1C(=O)Nc1cc(Cl)ccc1Cl (stereo not given)	none
Cc1ccc(Cl)cc1N1CCN(C(=O)CNC(=O)c2ccc(Br)o2)CC1	V-ATPase pHluor 8.1 (no result: PolyA inhibitor) | VATPase regulator inactive
Clc1cccc(CSC2=NCCCN2)c1	none | VATPase regulator inactive
COCCn1c(SCC(=O)OC(C)C)nnc1-c1ccccc1	V-ATPase pHluor 9.9 | VATPase regulator inactive
COc1ccc(C/C(C)=N/NC(=O)c2ccc(Cl)cc2)cc1	V-ATPase pHluor 105 | VATPase regulator inactive
CC(C)C(NC(=O)CNC(=O)OC(C)(C)C)C(=O)NCc1ccccc1 (stereo not given)	none (no result: V-ATPase pHluor)
N=C1c2ccccc2CN1NC(=O)COc1ccc(Cl)cc1	V-ATPase pHluor 11 (no result: PolyA inhibitor) | VATPase regulator inactive
CCS(=O)c1scc(-c2ccc(Cl)cc2)c1C#N (stereo not given)	V-ATPase pHluor 9.0 | VATPase regulator inactive
O=c1cc(-c2ccco2)nc(-c2cccs2)o1	V-ATPase pHluor 9.5 | VATPase regulator inactive
CC(SCc1ccccc1)C(=O)Nc1ccccc1Br (stereo not given)	V-ATPase pHluor 11.4 | VATPase regulator inactive
COc1ccc(-c2nnc3sc(COc4ccccc4)nn23)cc1	none
NS(=O)(=O)c1cccc(NC(=O)CSc2nnc(-c3ccccc3)o2)c1	none (no result: PolyA inhibitor) | VATPase regulator inactive
CCOc1ccc(CCNC(=O)COC(=O)c2ccc(S(C)(=O)=O)cc2)cc1OCC	V-ATPase pHluor 15 | VATPase regulator inactive
NS(=O)(=O)c1ccc(CCNS(=O)(=O)c2ccc3c(c2)NC(=O)CO3)cc1	V-ATPase pHluor 9.4 | VATPase regulator inactive
CCn1c(SCC(=O)NCC(=O)Nc2ccc(F)cc2)nnc1-c1cccs1	V-ATPase pHluor 8.6 | VATPase regulator inactive
Cc1ccc(NC(=O)COc2ccccc2C#N)cc1S(=O)(=O)N1CCCCCC1	none (no result: PolyA inhibitor, JMJD2C inh)
O=C(O)CNC(=O)C(c1ccccc1)c1ccccc1	V-ATPase pHluor 11, PolyA inhibitor inconclusive | VATPase regulator inactive
NC(=O)COc1ccc(=O)n(-c2ccccc2)n1	none
